{
  "source": "PubChem BioAssay AID720650",
  "about": "(Broad Institute, 2013)",
  "note": "Unmarked numbers belong to inactive results. Calls of active or inactive are those of the source. The rule behind the calls is not given here.",
  "data": [
    {"test": "Biochemical counterscreen for C difficile toxins, absence of UDPG, inhibitor dose response (AID 720650)", "conditions": "series mostly up to 19.5 µM; activity change, negative = inhibition: at the top concentration", "values": [
      {"smiles": "CN(CCN1CCOCC1)C(=O)CC1C(=O)NCCN1Cc1ccccc1C(F)(F)F", "note": "(centres undefined)", "activity change, negative = inhibition": "8.75%"},
      {"smiles": "CN1CCN(CC(=O)Nc2cc(N(C)C)nc3ccccc23)CC1", "activity change, negative = inhibition": "8.85%"},
      {"smiles": "COc1ccccc1CNC(=O)CNC(=O)N1CC(=O)Nc2ccccc21", "activity change, negative = inhibition": "-6.27%"},
      {"smiles": "O=C(C[C@H]1CC[C@@H]2[C@H](COC[C@@H](O)CN2C(=O)Nc2ccc(Cl)c(Cl)c2)O1)NCc1ccncc1", "activity change, negative = inhibition": "-7.89%"},
      {"smiles": "O=C(O)c1ccc(/C=N/NC(=S)NCCN2CCOCC2)cc1", "activity change, negative = inhibition": "-2.89%"},
      {"smiles": "O=C(c1ccc(N2CCOCC2)c([N+](=O)[O-])c1)N1CCN(c2ccccc2F)CC1", "AC50": "> 39 µM"},
      {"smiles": "C/C(=N\\NC(=O)c1ccccc1O)c1cccc(NC(=O)c2ccccc2)c1", "activity change, negative = inhibition": "-12.3%"},
      {"smiles": "COc1ccc(NS(=O)CCCc2ccccc2)cc1", "note": "(centres undefined)", "activity change, negative = inhibition": "-1.77%"},
      {"smiles": "C/C(=N\\NC(=O)CSc1nc2ccccc2c(=O)n1-c1ccccc1C)c1cccs1", "activity change, negative = inhibition": "-1.74%"},
      {"smiles": "Cc1cc(C)cc(N=C2NC(=O)CS2)c1", "activity change, negative = inhibition": "-5.57%"},
      {"smiles": "Cc1cccc(N/N=C/c2ccncc2)c1", "AC50": "1.1 µM (active)"},
      {"smiles": "Cc1ccc(S(=O)(=O)N2CC(CBr)=CCC2c2ccccc2)cc1", "note": "(centres undefined)", "AC50": "13.9 µM (active)"},
      {"smiles": "ClCC(CNCc1ccccc1)c1ccccc1", "note": "(centres undefined)", "activity change, negative = inhibition": "-5.16%"},
      {"smiles": "NS(=O)(=O)c1ccc(CCNC(=O)c2ccc(CS(=O)(=O)c3ccc(Br)cc3)o2)cc1", "activity change, negative = inhibition": "-7.18%"},
      {"smiles": "Cc1cnc(C(=O)OCC(=O)Nc2ccc(OCc3ccccc3)cc2)cn1", "activity change, negative = inhibition": "11.9%"},
      {"smiles": "Cc1csc(N=Nc2ccc(N(C)C)cc2)[n+]1[O-]", "AC50": "> 39 µM"},
      {"smiles": "CC(C)Cc1cc(C(=O)N2CCCC(CO)(Cc3ccc(F)cc3)C2)no1", "note": "(centres undefined)", "activity change, negative = inhibition": "1.04%"},
      {"smiles": "COc1cc2oc3ccc(C#Cc4ccccn4)cc3c(=O)c2cc1OC", "activity change, negative = inhibition": "-8.45%"},
      {"smiles": "O=C(O)c1ccc(-c2ccc(O)c(F)c2)cc1", "AC50": "13.5 µM (active)"},
      {"smiles": "Cc1ccn(CCC(=O)NC2CC(C)(C)Cc3c2cnn3-c2ccccc2C)n1", "note": "(centres undefined)", "activity change, negative = inhibition": "7.13%"},
      {"smiles": "COC(=O)C1=C(c2ccc(F)cc2OCc2ccccc2)C[C@@H]2CC[C@H]1N2C(=O)N1CCCC1", "activity change, negative = inhibition": "-8.05%"},
      {"smiles": "Oc1ccc(Nc2nc(Cl)nc(NCc3ccco3)n2)cc1", "activity change, negative = inhibition": "-15.3%"},
      {"smiles": "Oc1ccc(-c2nccs2)cc1", "AC50": "10.2 µM (active)"},
      {"smiles": "N#Cc1ccc(C(=O)N/N=C/c2cn(CC(=O)O)c3ccccc23)c(F)c1", "activity change, negative = inhibition": "13.3%"},
      {"smiles": "CN1C=CC(=CC=C2C=CC(=O)C=C2)C=C1", "AC50": "7.43 µM (active)"},
      {"smiles": "Cc1ccc(S(=O)(=O)N2CCOCC2)cc1C(=O)NCCCN1CCCC1=O", "activity change, negative = inhibition": "-7.95%"},
      {"smiles": "Cc1cccc2sc(NNC(=O)C3COc4ccccc4O3)nc12", "note": "(centres undefined)", "AC50": "0.294 µM (active)"},
      {"smiles": "COc1ccccc1-c1cn[nH]c1-c1ccc(O)cc1O", "AC50": "> 39 µM"},
      {"smiles": "O=S(=O)(c1ccccc1)N1CCN(Cc2nnc(-c3ccccc3)o2)CC1", "activity change, negative = inhibition": "-4.82%"},
      {"smiles": "CCN1CCN(C(=O)C2=CC(c3ccc(OC)cc3)=NS(=O)(=O)N2C)CC1", "activity change, negative = inhibition": "-16.2%"},
      {"smiles": "O=C1/C(=C/c2cccnc2)SC(=NCc2ccccc2)N1Cc1ccccc1", "activity change, negative = inhibition": "-7.63%"},
      {"smiles": "COc1ccc(/C=C\\c2onc(C)c2S(=O)(=O)N2CCC(C(=O)NCc3ccco3)CC2)cc1", "activity change, negative = inhibition": "-7.32%"},
      {"smiles": "COc1cc(NC(=O)CCc2nnc3ccc(N4CCC(C)CC4)nn23)cc(OC)c1", "activity change, negative = inhibition": "15.7%"},
      {"smiles": "CNC(=O)C[C@H]1CC[C@@H]2[C@H](COc3ccc(NS(=O)(=O)c4ccccc4C)cc3C(=O)N2C)O1", "activity change, negative = inhibition": "6.47% [at 21 µM]"},
      {"smiles": "C=CCn1c(SCC(=O)N2CC(=O)Nc3ccccc32)nc2scc(-c3ccccc3)c2c1=O", "activity change, negative = inhibition": "-7.62%"},
      {"smiles": "O=C(O)c1cc(S(=O)(=O)Nc2ccc3cn[nH]c3c2)ccc1Cl", "activity change, negative = inhibition": "11.7%"},
      {"smiles": "COc1ccc(NC2CCCN(C(=O)CN3CCOC3=O)C2)cc1OC", "note": "(centres undefined)", "activity change, negative = inhibition": "-10.4%"},
      {"smiles": "O=C(Cn1cc(COc2ccc(Cl)c(Cl)c2)nn1)NS(=O)(=O)c1ccccc1OC(F)(F)F", "activity change, negative = inhibition": "-6.92%"},
      {"smiles": "CC(C)C12NC(=O)NC(=O)N1CCS2", "note": "(centres undefined)", "activity change, negative = inhibition": "-8.68%"}
    ]}
  ]
}
